Only a selection was taken, and hits are over-represented in it overall.
Tb PYK inh = T. brucei pyruvate kinase inhibition; Q57TT1; TbPYK enzyme, Kinase-Glo Plus ATP luminescence, 45 min; Potency, µM (doses to about 76.8 µM), inactives show at the top dose activity, negative = inhibition, actives largely listed as inhibitors; 0.12% of 410,000 active; AID 624173; also: potency is read from the fitted curve at half-maximal effect; % is scaled to controls: 0 for no effect and ±100 for the full control effect; nearly all actives have a fitted effect of over 50% in size
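Screened from lowest to highest concentration, compounds were pinned into TbPYK/substrate mixtures, and ADP (130 uM final) was added. Plates sat at room temperature for 45 min prior to Kinase-Glo Plus detection by luminescence.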
RE007 growth inh = less growth of the S. pombe RE007 Vpr strain | S. pombe RE007 Vpr strain, BacTiter-Glo ATP luminescence, 24 h | Potency, µM (top dose mostly 92.2 µM), for the others: at the top dose activity change, negative = less growth, hits mostly inhibitors | 0.21% of 360,000 active | AID 651644; active = well fitted falling curve with a large enough effect; inconclusive = small, poorly fitted or top-dose-only effect; inactive = no such curve, though single readings can be large or run the other way; also: potency is read from the fitted curve at half-maximal effect; % is scaled to controls: 0 for no effect and ±100 for the full control effect; nearly all actives have a fitted effect of over 50% in size
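Fission yeast strain RE007, carrying one chromosomally integrated HIV-1 vpr copy, was seeded at OD 0.01 in PMG+AL medium with 23 nL pinned compound. After 24 h at 30 °C and 99% humidity, viability was read by BacTiter-Glo luminescence.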
Shiga inhibitor = blocks Shiga toxin action in Vero cells. Vero cells, Shiga toxin protein synthesis inhibition reporter. inhibition, % at 38.7 µM. 9.2% of 290,000 active; in the data active = inhibition mostly above about 28%, no sharp cut-off; inactive = mostly below about 43%; also: 0% is about no effect
Giardia FBPA inh = inhibitors of Giardia lamblia fructose-1,6-bisphosphate aldolase; A8B2U2; purified Giardia FBPA; Potency, µM (titrated, usually from 59.6 µM), inactives show top-dose activity, negative = inhibition, hits mostly inhibitors; 0.71% of 290,000 active; AID 2451; also: potency is read from the fitted curve at half-maximal effect; % is scaled to controls: 0 for no effect and ±100 for the full control effect; nearly all actives have a fitted effect of over 55% in size
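Giardia FBPA (40 nM reagent) was preincubated 10 min at RT with compound (up to 57.5 uM final), then substrate plus GAPDH/TPI/NAD/arsenate coupling system with diaphorase/resazurin was added; resorufin fluorescence (525/598 nm) was read after 20 min.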
CHX counter = counter-screen hit for Shiga toxin inhibitors, cycloheximide | cell reporter, cycloheximide protein synthesis inhibition counterscreen | max response, % | 12% of 300,000 active | AID 2314; in the data active = max response mostly above about 13%, no sharp cut-off; inactive = mostly below about 14%; also: read at 38.3 µM for the half of the compounds with a filed dose; 0% is about no effect
LmPK inh = blocks Leishmania mexicana pyruvate kinase activity. Q27686. 0.37% of 290,000 active. Potency, µM (titrated, usually from 57.5 µM), without a hit: at the highest dose activity change, negative = inhibition, most hits filed as inhibitors. purified LmPK, Kinase-Glo ATP luminescence, 1 h; also: potency is read from the fitted curve at half-maximal effect; % is scaled to controls: 0 for no effect and ±100 for the full control effect
Target sequence (Q27686 whole entry, looked up): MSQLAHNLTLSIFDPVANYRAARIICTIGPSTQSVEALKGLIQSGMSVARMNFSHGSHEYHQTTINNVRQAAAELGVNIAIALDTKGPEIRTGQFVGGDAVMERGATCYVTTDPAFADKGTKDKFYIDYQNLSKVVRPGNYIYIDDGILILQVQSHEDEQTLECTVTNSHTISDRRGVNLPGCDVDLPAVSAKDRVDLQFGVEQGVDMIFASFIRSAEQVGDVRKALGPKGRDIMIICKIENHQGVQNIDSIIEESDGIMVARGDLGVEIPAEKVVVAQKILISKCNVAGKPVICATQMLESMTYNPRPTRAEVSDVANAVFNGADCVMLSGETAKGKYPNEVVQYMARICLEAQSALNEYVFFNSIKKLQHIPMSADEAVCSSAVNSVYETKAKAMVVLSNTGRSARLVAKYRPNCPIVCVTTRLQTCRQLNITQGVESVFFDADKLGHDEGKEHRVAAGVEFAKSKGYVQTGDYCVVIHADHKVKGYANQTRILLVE
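0.1 nM LmPK, 0.5 mM PEP, 0.1 mM ADP; 50 mM imidazole pH 7.2, 7 mM MgCl2, 50 mM KCl; 1 h RT. Kinase-Glo luminescence readout, normalized to no-enzyme (full inhibition) and uninhibited wells.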
Numbers without * were called inactive; ? = inconclusive; . = no result given; + = active, no number; [ ] = remark or other dose. Unless noted, calls follow the shape of the dose curve; as a rule, active = well fitted curve in the direction sought with a large enough effect; inconclusive = small, poorly fitted or top-dose-only effect, or another doubt; inactive = no such curve, though single readings can be large; an effect the other way counts as inactive or inconclusive.

SMILES | Tb PYK inh | RE007 growth inh | Shiga inhibitor | Giardia FBPA inh | CHX counter | LmPK inh
NC(=O)c1ccccc1N/C=C/C(=O)c1cccs1 | -14% | ? | 45* | 1% | 44* | 16µM*
COc1cc(/C=c2\s/c(=C\C(=O)C(C)(C)C)[nH]c2=O)cc(OC)c1OC | -6% | 3% | 13 | -2% | -2 | 4%
O=C1N=C(N2CCN(c3cccc4ccccc34)CC2)S/C1=C/c1cccs1 | 7% | 0% | 1 | -12% | 9 | 1%
COc1cc(C(=O)Nc2nc(C)c(Cc3ccc4c(c3)OCO4)s2)cc(OC)c1OC | -28% | -22% | 10 | -1% | 0 | 4%
NNC(=O)c1cccc(COc2ccc(Br)cc2)c1 | 9% | 1% | 149* | 1% | 68* | 1%
Cc1ccc(C(C)(C)NC(=O)C2CCC(=O)N(Cc3ccccc3F)C2)cc1 (stereo not drawn) | 2% | 1% | 23 | . | 16* | -6%
Cc1cc(C(=O)NCCc2ccc(Cl)cc2)c2c(C)nn(-c3cccc(F)c3)c2n1 | -11% | . | . | . | . | .
CC(=O)Nc1ccc(C2Nc3cc(C)c(C)cc3NC3=C2C(=O)CC(C)(C)C3)cc1 (stereo not drawn) | -4% | 3% | 40* | -11% | 36* | -8%
Cc1cc(C)cc(NC(=O)C2CCN(c3cc(C)nc4c(-c5ccc(Cl)cc5)c(C)nn34)CC2)c1 | -2% | . | . | . | . | .
COc1ccccc1C(=O)Nc1nnc(-c2ccccc2)s1 | -1% | -2% | . | -2% | 35* | 6%
O=C(CCN1C(=O)C2C3C=CC(C4CC34)C2C1=O)Oc1ccc(Br)cc1 (stereo not drawn) | 1% | 10% | 16 | 2% | -3 | 0%
CCn1nc(C)c(/C=N\NC(=O)c2cccc(OC)c2)c1C | -7% | -6% | 18 | 2% | 11 | -3%
Cc1ccc(-c2nc3ccc([N+](=O)[O-])cc3[nH]2)cc1 | 3% | -18% | 124* | ? | 16* | -19%
O=C(Nc1ccc(N2CCOCC2)cc1)c1ccc(S(=O)(=O)N2CCCCC2)cc1 | 10% | -15% | -21 | 0% | -2 | -1%
COC(=O)[C@H](CC(C)C)NC(=O)Nc1ccc2c(c1)OCCO2 | 3% | 17% | 93* | 3% | 33* | -2%
CCOC(=O)N1CCN(C(=O)COC(=O)c2ccc(N(C)C)cc2)CC1 | -7% | 18% | . | . | . | .
c1ccc(-c2ccc(CNC3CC3)cc2)cc1 | 2% | -13% | 21 | -22% | 23* | 6%
COc1ccccc1CC(=O)NCc1csc(-c2cccs2)n1 | -11% | -12% | 68* | -7% | 47* | -2%
O=C(CSc1ccc(-c2cccnc2)nn1)Nc1ccc(F)cc1 | 0% | 1% | 15 | 2% | 5 | 3%
Cc1ccc(NC(=O)Cn2nnc3ccccc3c2=O)cc1 | -2% | 17% | 63 | 6% | 32* | -8%
Cc1ccc(C)c(N2CCN(CCCNC(=O)c3cnn(-c4ccc(F)cc4)c3C3CCN(C(=O)OC(C)(C)C)CC3)CC2)c1 | 2% | . | . | . | . | .
O=C(NCCN1CCCCC1)c1ccc(Cn2c(SCc3ccc(F)cc3)nc3cccnc32)cc1 | 0% | . | . | . | . | .
CCCc1nn2c(=O)cc(COC(=O)c3ccco3)nc2s1 | 2% | . | . | . | . | .
COC(=O)C1=C(C(=O)OC)[C@@H]2N(Cc3ccccc3)c3ccccc3[C@@]23C[C@@H](C(=O)OC)N(S(=O)(=O)c2c(C)noc2C)C3=N1 | . | . | . | -1%[12.9 µM] | . | -9%[11.5 µM]
Cc1ccc(NCc2ccc(O)c3ncccc23)cc1 | 1% | -14% | 18 | ? | 16* | 11%
SMILES | Tb PYK inh | RE007 growth inh | Shiga inhibitor | Giardia FBPA inh | CHX counter | LmPK inh
Cc1ccc(C(=O)Nc2ccc(C(=O)N/N=C/c3ccccn3)cc2)cc1 | 5% | 8% | 31* | -8% | 25* | 0%
O=S(=O)(Nc1ccc(N2CCCCC2)cc1)c1ccccc1 | -15% | -6% | 26 | -3% | 18* | 2%
O=[N+]([O-])c1ccc(SCc2c(F)cccc2Cl)nc1 | -1% | -3% | 20 | 7% | 19* | 3%
CCOC(=O)Cc1csc(NC(=O)COc2ccc(C)c(C)c2)n1 | 0% | 10% | 41* | -1% | 33* | -9%
COc1cnc(-c2ccccn2)[nH]c1=O | -1% | 3% | 30 | 3.5µM* | -1 | -12%
Cc1ccc(NC(=O)Cc2c(C(=O)O)n(C)c3ccccc23)cc1F | 0% | 15% | 44 | 21% | 12 | 25%
O=C(Cn1nc(N2CCN(c3ccccc3)CC2)ccc1=O)NCc1cccc(Cl)c1 | 3% | . | . | . | . | .
Cc1ccc(NC(=O)Cn2cc(S(=O)(=O)N3CCCC3)c(S(=O)(=O)N3CCCC3)c2)cc1F | 2% | . | . | . | . | .
CCN(CC)C(=O)C1CCCN(c2ncnc3c2cnn3-c2cccc(C)c2)C1 (stereo not drawn) | 7% | -8% | 63* | -1% | 34* | 8%
COC(=O)c1ccc(/C=C/C(=O)c2ccc(OC)c(OC)c2)cc1 | -3% | ? | 22 | 2% | 13 | -11%
Cc1cccc(NC(=O)c2cnn3ccccc23)c1C | 0% | -5% | 78* | -6% | 50* | 1%
O=C(N/N=C\c1ccc(CNS(=O)(=O)c2ccccc2)o1)C(=O)Nc1ccc(F)cc1 | -8% | 1% | -4 | 2% | 14* | 2%
COc1ccc(NC2=CC(=O)CC(c3ccccc3)C2)cc1 (stereo not drawn) | -4% | -1% | -8 | 0% | 22* | -1%
Fc1ccccc1CSCc1nc2ccccc2[nH]1 | 3% | -12% | 101* | -3% | 25* | -7%
Cc1ccc2oc(=O)c(S(=O)(=O)c3ccc(C(C)(C)C)cc3)cc2c1 | 1% | . | . | . | . | .
Cc1ccc(-c2nc3cc(NS(=O)(=O)c4ccc(C)cc4)ccc3o2)cc1 | -17% | 16% | 13 | -6% | 8 | 5%
Cc1cc(O)c(C(c2ccc(Cl)cc2)N2CCN(c3ccccc3)CC2)c(=O)n1Cc1ccco1 (stereo not drawn) | 5% | . | . | . | . | .
Cc1ccc(-c2noc(COc3ccccc3C)n2)cc1 | 4% | 6% | 55 | 0% | 29* | -6%
O=C(Cn1nnc2ccccc2c1=O)NCc1ccco1 | -4% | 3% | -4 | -6% | -3 | -2%
CC(C)(C)c1ccc(/C=C/C(=O)N2CCOCC2)cc1 | -2% | 3% | 113* | -5% | 66* | 4%
C=CCN1C(=O)/C(=C\c2cccc(OC(=O)c3ccco3)c2)SC1=S | -2% | -5% | -6 | -1% | -1 | 1%
O=C(Nc1ccc(F)cc1)c1cccc(N2CCCS2(=O)=O)c1 | -5% | . | . | . | . | .
CCOC(=O)c1sc2nccc(N(C)C)c2c1N=CNOCc1c(F)cccc1Cl | 4% | 26% | 35 | 1% | 25* | 6%
CCCC(=O)N/C(N)=N/c1nc2ccccc2o1 | -1% | -15% | 87* | 6% | 51* | -6%
O=C(CSc1nccn1-c1ccccc1)Nc1ccc2c(c1)OCO2 | -5% | -6% | 68* | 1% | 70* | 1%
C=NC(C(=O)NC1C(=O)N2C1SC(C)(C)C2C(=O)O)c1ccccc1 (stereo not drawn) | -8% | . | . | -15% | . | .
COc1ccc(NC2=C(Cl)C(=O)N(c3ccccc3)C2=O)c(OC)c1 | 1% | ? | -12 | -21% | -2 | -3%
O=C(NCc1ccccc1)c1c[nH]c2cc3c(cc2c1=O)OCCO3 | 0% | 1% | 30* | 4% | 37* | 5%
O=C(Nc1ccccc1)c1ccc(-c2ccccc2C(F)(F)F)o1 | -18% | 7% | 73* | -12% | 46* | -5%

Bioassay records: PubChem BioAssay, National Center for Advancing Translational Sciences (NCATS)
